An excerpt weighted towards active compounds, which were near 1.5% of everything screened.
HttQ103 aggreg – mutant huntingtin aggregation inhibition; Potency, µM (series often up to 46.1 µM), for the others: at the top dose activity change, negative = inhibition, usual class: inhibitors; AID 1688; hit rate 1.1% among 220,000; PC12 HttQ103-GFP aggregates, Acumen cytometry, 40 h; further: on the % scale 0 is the no-effect control and ±100 the full control effect; nearly all actives have a fitted effect of over 60% in size
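Quantitative HTS on tebufenozide-induced (100 nM) PC12 cells stably expressing polyQ103 Huntingtin exon 1–GFP. Reduction of bright GFP aggregates, detected by laser scanning cytometry after lysis, identified actives across the titration.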
HTT ATP protect – cytoprotection in Huntington HTT-Q103 PC12 cell model | PC12 HTT-Q103 induced, cytoprotection, ATP luminescence, 40 h | Potency, µM (series often up to 56.4 µM), for inactives: cytoprotection (ATP increase), usual class: activators | hit rate 0.14% among 230,000; further: % of control where 0% means no effect; nearly all actives have a fitted effect of over 45% in size
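Huntington model: PC12 line, ecdysone-inducible HTTQ103 exon1–GFP, tebufenozide 100 nM. Test articles in a dose series. Endpoint luminescence from cellular ATP.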
Epigenetic reg – derepresses silenced GFP reporter in murine cells | murine LDR cells, GFP reporter derepression, 30 h | Potency, µM (doses to about 53.9 µM), inactives show top-dose GFP activation, actives largely listed as activators | hit rate 0.2% among 280,000 | AID 1865; further: % of control where 0% means no effect; nearly all actives have a fitted effect of over 60% in size
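Reporter derepression read as number of fluorescent GFP-positive objects, 20-120 um in size, counted by laser-scanning cytometer. Mouse LDR line with an epigenetically silenced CMV-GFP locus; compound incubation 30 h, 37 C.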
Lamin A splicing – changes lamin A minigene splicing in HeLa cells; hit rate 0.01% among 200,000; Potency, µM (titrated, usually from 46.1 µM), inactives show at the top dose ratio change, negative = inhibition, hits mostly inhibitors; HeLa LMNA splicing GFP/RFP minigene ratio, 48 h; active means well fitted inhibition curve with a large enough effect in the signal ratio, with a control signal flat, not every such curve was filed as active; inconclusive means small, poorly fitted or top-dose-only effect, or effect the other way, or a change in a side signal; the % refers to the signal ratio; further: on the % scale 0 is the no-effect control and ±100 the full control effect
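S3 HeLa cells stably expressing lamin A-EGFP splicing minigene plus DsRed2, 600 cells/well, 48 h compound exposure at 37C. Laser-scanning cytometry; analysed as GFP (500-530 nm)/RFP (575-640 nm) total intensity ratio; 0.5% DMSO vehicle.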
NPSR antag – antagonists of human neuropeptide S receptor cAMP signaling. hit rate 1% among 220,000. CHO-NPSR cells, cAMP TR-FRET, antagonist mode. Potency, µM (series often up to 38.3 µM), inactives show at the top dose activity change, negative = inhibition, usual class: inhibitors; further: on the % scale 0 is the no-effect control and ±100 the full control effect; nearly all actives have a fitted effect of over 50% in size
Target sequence (Q6W5P4 whole entry, looked up): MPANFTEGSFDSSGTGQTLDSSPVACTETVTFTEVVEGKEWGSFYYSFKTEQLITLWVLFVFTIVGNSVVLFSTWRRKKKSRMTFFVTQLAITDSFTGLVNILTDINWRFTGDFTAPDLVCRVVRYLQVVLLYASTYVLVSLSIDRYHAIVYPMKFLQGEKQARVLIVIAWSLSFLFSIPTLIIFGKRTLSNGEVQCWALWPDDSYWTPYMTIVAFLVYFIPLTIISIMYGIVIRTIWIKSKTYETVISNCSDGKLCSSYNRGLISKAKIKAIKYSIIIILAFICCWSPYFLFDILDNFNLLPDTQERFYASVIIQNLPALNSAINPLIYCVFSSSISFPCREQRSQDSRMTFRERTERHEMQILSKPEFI
* hit, by the source's call; u = inconclusive; x = no result shown; ! = not confirmed by another sample; [ ] = remark or other dose. Unless noted, the call rests on the fitted dose curve; in most records, active means well fitted curve in the direction sought with a large enough effect; inconclusive means small, poorly fitted or top-dose-only effect, or another doubt; inactive means no such curve, though single readings can be large; an effect the other way counts as inactive or inconclusive. Potency means the concentration at half of the fitted maximal effect.

SMILES | HttQ103 aggreg | HTT ATP protect | Epigenetic reg | Lamin A splicing | NPSR antag
N#Cc1c(NCc2ccccc2)ccnc1NCc1cccnc1 | 22µM* | 11%[10 µM] | 5% | u | -7%[46.1 µM]
Cc1cc(C)cc(-n2ccn(Cc3ccccc3C)c(=O)c2=O)c1 | x | x | 1% | 2%[46 µM] | x
N[C@H](Cc1c[nH]c2ccccc12)C(=O)O | 32µM* | -111% | -2% | u | x
Cc1ccc2oc(-c3ccccc3)c(C(=O)O)c(=O)c2c1 | 10µM* | -59% | -1% | 4% | -19%[46.1 µM]
COc1ccc(OC)c2c1C(=O)c1ccccc1C2=O | -15% | 1% | -2% | u | -5%[46.1 µM]
CCCC(=O)O[C@]1(C(=O)CO)CCC2[C@@H]3CCC4=CC(=O)CC[C@]4(C)C3C(O)C[C@]21C (some centres not stated) | 2% | -72% | 12% | u | x
CN(C)CCNc1oc(/C=C/c2ccccc2)nc1C#N | -1% | -9%[1.9 µM] | 0% | -6% | 10µM*
O=C(COc1ccc(S(=O)(=O)NC2CCCCC2)cc1)Nc1ccc(C(F)(F)F)cc1 | x | x | 0% | x | x
CCOC(=O)N1CCC(NC(=O)C2CCCN(Cc3nc(-c4cccc(Cl)c4)oc3C)C2)CC1 (configuration not stated) | 7.9µM* | -20% | 0% | u | -8%[46.1 µM]
Cc1nc(OCc2ccccc2)c2ccccc2n1 | -14% | -14% | 0% | 1% | -16%[46.1 µM]
COc1ccccc1C(=O)Nc1nnc(-c2ccc3c(c2)CCCC3)o1 | 20µM* | -37% | 3% | -25% | -12%[46.1 µM]
FC(F)(F)c1cc(NC(=S)Nc2ccc3cc4ccccc4cc3c2)cc(C(F)(F)F)c1 | x | -3% | 1% | x | x
Clc1ccc(-n2ncc3c(NCc4cccs4)ncnc32)cc1 | u | -33% | 0% | u | -21%[46.1 µM]
COc1cc(-c2nnc(NC(=O)c3ccc(S(=O)(=O)N4CCOCC4)cc3)o2)cc(OC)c1OC | 14% | -8% | 9% | x | -5%
O=C(c1nc2ccc([N+](=O)[O-])cc2[nH]c1=O)[C@@H](O)c1ccc2c(c1)OCO2 | x | -16%[10 µM] | x | x | x
CCNC(=S)Nc1scc(-c2ccccc2)c1C(=O)OCC | 14µM* | x | 0% | u | -56%
O=c1c(O)c(-c2cccs2)oc2ccccc12 | 11µM* | 17%[10 µM] | -11% | -23% | 16%[46.1 µM]
O=S(=O)(c1ccc(N2CCN(c3ccc(F)cc3)CC2)cc1)N1CCCC1 | 10% | -22% | 1% | 5% | -3%[46.1 µM]
CCN(CC)c1ccc(/C=N/n2nnnc2N)c(O)c1 | 5.6µM* | -28% | -2% | -9% | -6%[46.1 µM]
Cc1cc(C)n(-c2ccc3cccc(NS(C)(=O)=O)c3n2)n1 | 8.9µM* | -59% | -1% | u | -5%[46.1 µM]
N[C@@H](Cc1cc(CP(=O)(O)O)cc(-c2ccccc2Cl)c1)C(=O)O | x | 32µM* | 8% | x | x
FC(F)Sc1ccc(NC(=S)NC(c2ccccc2)c2ccccc2)cc1 | 13µM* | -132% | u | x | u
COc1ccc(NC(=O)c2ccc3c(c2)NC(=O)CS3)cc1S(=O)(=O)Nc1ccc(Br)cc1 | 18µM* | -132% | 2% | u | -19%
CS(=O)(=O)N(CCC#N)Cc1ccc(/C=C2\C(=O)Nc3ccccc32)o1 | 11µM* | -39% | 1% | 19%[46 µM] | -28%
O=C1C2=CC[C@@H]3C(=O)N(c4ccc(F)cc4F)C(=O)[C@H]3[C@H]2[C@H](O)[C@H]2O[C@H]12 | x | 3.2µM* | u | x | x
SMILES | HttQ103 aggreg | HTT ATP protect | Epigenetic reg | Lamin A splicing | NPSR antag
CC(C)Cn1c(N)c(C(=O)COC(=O)CC23CC4CC(CC(C4)C2)C3)c(=O)n(C)c1=O | 7.1µM* | -8%[10 µM] | 1% | u | u
Cc1ccc(C)c2nc(SCC(=O)Nc3ccc4c(c3)OCO4)c(C#N)cc12 | 11%[9.22 µM] | 7%[10 µM] | 0% | x | 12%
O=C(N/N=C/c1ccc2c(c1)OCO2)c1cc2ccccc2o1 | -15%[9.22 µM] | 10%[10 µM] | 1% | x | 4%
CC(C)OC(=O)CN1C(=O)S/C(=C/c2ccc(N3CCCCC3)o2)C1=O | u | -24% | 11µM* | 9% | u
CN(CC/C=C1/c2ccccc2CSc2ccccc21)CCCO | u | x | 0% | u | -5%
Cc1cc(=O)oc2cc(O[C@@H]3O[C@H](C(=O)O)[C@@H](O)[C@H](O)[C@H]3O)ccc12 | x | -3%[1.9 µM] | -1% | x | x
CC(=O)C1=C(c2ccc(Br)cc2)C(=O)c2ccccc2C1=O | 5µM* | -82%[10 µM] | 0% | u | u
COc1cc(/C=C(\C#N)c2nc(-c3cc4ccccc4oc3=O)cs2)ccc1O | 28% | -12%[10 µM] | 4.5µM* | 4% | -30%[46.1 µM]
CCOC(=O)c1nnc(-c2ccc(C)cc2)nc1Oc1ccc(Cl)cc1Cl | -3% | -33% | 1% | 9% | u
COC(=O)c1ccc(NC(=O)CN2CCCN(Cc3ccc(Cl)cc3)S2(=O)=O)cc1 | x | x | -2% | -7%[46 µM] | x
COc1ccc(-c2n(Cc3ccccc3)c3ccccc3[n+]2Cc2ccccc2)cc1 | x | x | 0% | x | 10µM*
CCc1ccccc1N(C)C(=O)CCc1nc(-c2ccc(C)cc2)no1 | 11µM* | -66% | 1% | u | u
CC(=O)OCC(=O)c1c[nH]c2ccccc12 | -2% | -24% | 2% | u | -29%
CCOC(=O)/C(=N\Nc1ccccc1)P(=O)(c1ccccc1)c1ccccc1 | -4%[9.22 µM] | 5%[10 µM] | 1% | x | 10µM*
CCC/C=N/NC(=O)c1cc(-c2ccccc2)nc2ccccc12 | -12% | 5%[10 µM] | 0% | -10% | -3%[46.1 µM]
NC(=O)c1sc2nc3c(c(-c4ccc(Cl)cc4)c2c1N)CCCC3 | -3% | u | -4% | 20% | u
CN1CCN(c2nc(-c3ccco3)cc(C(F)(F)F)n2)CC1 | -6% | 2% | 0% | -7% | 4%[46.1 µM]
COc1cccc(NS(=O)(=O)c2cc(-c3cnc(C4CC4)o3)ccc2C)c1 | x | x | 9% | u | x
CC(C)(C)c1nc(Sc2ccc([N+](=O)[O-])cn2)n[nH]1 | -11%[9.22 µM] | 11%[10 µM] | 1% | x | 2%
C=CCN1c2ccccc2[C@]23C[C@@H](C(=O)OC)N(S(=O)(=O)c4ccc5c(c4)OCCN5C)C2=NC(C(=O)OC)=C(C(=O)OC)[C@H]13 | x | -23%[10 µM] | x | -9%[9.22 µM] | x

Bioassay records from PubChem BioAssay.
